From PubChem BioAssay (NCATS)
Results filed as inconclusive are left out. The source made the active and inactive calls. Unless noted, calls come from the whole dose curve; as a rule, active = well fitted cell-killing curve with a large enough effect; inconclusive = small, poorly fitted or top-dose-only effect, or effect the other way; inactive = no such curve, though single readings can be large or run the other way.

Assays:
[1] = Quantitative High-Throughput drug screen in 47 multiple myeloma cell lines against the NCATS MIPE library collection: KMS34_JCRB cell viability assay (AID 1918985); note: nearly all actives have a fitted effect of over 40% in size
In short: (§1)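 Inhibition of viability over 48 h was scored by ATP content (CellTiter-Glo) in 500-cell wells. Zero and full viability were defined by media-only and DMSO-only wells.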

[2] = Quantitative High-Throughput drug screen in 47 multiple myeloma cell lines against the NCATS MIPE library collection: OCIMY7_PLB cell viability assay (AID 1918987); note: nearly all actives have a fitted effect of over 65% in size
In short: as §1

[3] = Quantitative High-Throughput drug screen in 47 multiple myeloma cell lines against the NCATS MIPE library collection: OCIMY5_PLB cell viability assay (AID 1918988); note: nearly all actives have a fitted effect of over 65% in size
In short: as §1

[4] = Quantitative High-Throughput drug screen in 47 multiple myeloma cell lines against the NCATS MIPE library collection: OPM1_PLB cell viability assay (AID 1918989); note: nearly all actives have a fitted effect of over 40% in size
In short: as §1

[5] = Quantitative High-Throughput drug screen in 47 multiple myeloma cell lines against the NCATS MIPE library collection: SKMM1_PLB cell viability assay (AID 1919863); conditions: SKMM1 myeloma viability, CellTiter-Glo ATP, 48 h; viability: stronger effect = lower value; note: nearly all actives have a fitted effect of over 35% in size
In short: as §1

[6] = Quantitative High-Throughput drug screen in 47 multiple myeloma cell lines against the NCATS MIPE library collection: U266_ATCC cell viability assay (AID 1919864); note: nearly all actives have a fitted effect of over 35% in size
In short: as §1

[7] = Quantitative High-Throughput drug screen in 47 multiple myeloma cell lines against the NCATS MIPE library collection: XG6_PLB cell viability assay (AID 1919865); note: nearly all actives have a fitted effect of over 40% in size
In short: as §1

[8] = Quantitative High-Throughput drug screen in 47 multiple myeloma cell lines against the NCATS MIPE library collection: XG1_PLB cell viability assay (AID 1919866); note: nearly all actives have a fitted effect of over 35% in size
In short: as §1

[9] = Quantitative High-Throughput drug screen in 47 multiple myeloma cell lines against the NCATS MIPE library collection: VP6_DJ cell viability assay (AID 1919867); note: nearly all actives have a fitted effect of over 40% in size
In short: as §1

[10] = Quantitative High-Throughput drug screen in 47 multiple myeloma cell lines against the NCATS MIPE library collection: UTMC2_PLB cell viability assay (AID 1919868); conditions: CellTiter-Glo ATP luminescence, 48 h; viability (% of DMSO control): at 45.8 µM (top of the series) unless noted; note: nearly all actives have a fitted effect of over 55% in size
In short: as §1

[11] = Quantitative High-Throughput drug screen in 47 multiple myeloma cell lines against the NCATS MIPE library collection: PE2_PLB cell viability assay (AID 1919869); note: nearly all actives have a fitted effect of over 35% in size
In short: as §1

[12] = Quantitative High-Throughput drug screen in 47 multiple myeloma cell lines against the NCATS MIPE library collection: PCM6_Riken cell viability assay (AID 1919870); note: nearly all actives have a fitted effect of over 30% in size
In short: as §1

[13] = Quantitative High-Throughput drug screen in 47 multiple myeloma cell lines against the NCATS MIPE library collection: RPMI8226_ATCC cell viability assay (AID 1919871); note: nearly all actives have a fitted effect of over 30% in size
In short: as §1

[14] = Quantitative High-Throughput drug screen in 47 multiple myeloma cell lines against the NCATS MIPE library collection: OPM2_DSMZ cell viability assay (AID 1919872); note: nearly all actives have a fitted effect of over 30% in size
In short: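 CellTiter-Glo luminescence (ATP) after 48 h compound exposure, 37C/5% CO2; 500 cells/well; MIPE 4.0 approved/investigational drugs pinned in; DMSO = 100%, media only = 0% viability.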

[15] = Quantitative High-Throughput drug screen in 47 multiple myeloma cell lines against the NCATS MIPE library collection: KMS11_JCRBsus cell viability assay (AID 1919873); note: nearly all actives have a fitted effect of over 50% in size
In short: as §1

[16] = Quantitative High-Throughput drug screen in 47 multiple myeloma cell lines against the NCATS MIPE library collection: KMS28BM_JCRB cell viability assay (AID 1919874); note: nearly all actives have a fitted effect of over 35% in size
In short: as §1

[17] = qHTS drug screen for cell cycle checkpoint inhibitors in PARPi-resistant BRCA-mutant ovarian cancer cell lines. (AID 1963452; calls by dose curve); conditions: PEO1/OlaR viability, CellTiter-Glo luminescence, 96 h; for Z-AUC: stronger effect = lower value
In short: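 PEO1, PEO4 and PEO1/OlaR ovarian cancer cells, 600 per well, exposed 96 h at 37C to a dilution series. Viability read by CellTiter-Glo luminescence, normalized to DMSO and empty wells; activity summarized as Z-AUC.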

[18] = Quantitative High-Throughput drug screen in 47 multiple myeloma cell lines against the NCATS MIPE library collection: L363_DSMZ cell viability assay (AID 1918984); note: nearly all actives have a fitted effect of over 40% in size
In short: as §1

[19] = qHTS for identification of novel therapeutic agents for treatment of microphthalmiaassociated transcription factor (MiT) renal cell carcinoma (RCC) (AID 1963991; calls by dose curve;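 for z-score: curves scaled with 100% = DMSO viability and 0% = empty wells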); conditions: CellTiter-Glo, 48 h; for Potency: active = Z-AUC below -0.8 in all three lines; for z-score: stronger effect = lower value
In short: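 UOK109/UOK124/UOK145 (TFE3 fusions, three partners); 500 cells/well; MIPE v4.0, 1912 cpds, 11 conc.; 48 h, 37 C; CellTiter-Glo, 15 min RT; lum. Norm.: DMSO 100%, empty 0%.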

[20] = measured here: PEO1 parental Z-AUC
[21] = TFE3-RCC UOK109 viability, measured here: UOK109 Z-AUC
[22] = TFE3-RCC viability, measured here: UOK124 Z-AUC
[23] = TFE3-RCC viability, measured here: UOK145 Z-AUC
Potency is the fitted concentration of half-maximal effect.

SMILES: Cc1cnc(Nc2ccc(F)cc2Cl)nc1-c1c[nH]c(C(=O)N[C@H](CO)c2cccc(Cl)c2)c1
- Potency [1]: 23500 nM (active)
- Potency [2]: 4690 nM (active)
- Potency [3]: 18700 nM (active)
- Potency [4]: 20900 nM (active)
- Potency [5]: 20900 nM (active)
- Potency [6]: 20900 nM (active)
- Potency [7]: 3720 nM (active)
- Potency [8]: 13200 nM (active)
- Potency [9]: 5260 nM (active)
- Potency [10]: 18700 nM (active)
- Potency [11]: 6620 nM (active)
- Potency [12]: 18700 nM (active)
- Potency [13]: 20900 nM (active)
- Potency [14]: 18700 nM (active)
- Potency [15]: 16600 nM (active)
- Potency [16]: 20900 nM (active)
- Z-AUC [17]: 0.276 (inactive)
- Z-AUC [17, 20]: 0.0916
- Z-AUC ([17]; measured here: PEO4 Z-AUC): 0.18

SMILES: CCCCCCCCCC(=O)N[C@@H](Cc1c[nH]c2ccccc12)C(=O)N[C@H](CC(N)=O)C(=O)N[C@@H](CC(=O)O)C(=O)N[C@@H]1C(=O)NCC(=O)N[C@@H](CCCN)C(=O)N[C@@H](CC(=O)O)C(=O)N[C@H](C)C(=O)N[C@@H](CC(=O)O)C(=O)NCC(=O)N[C@H](CO)C(=O)N[C@@H]([C@@H](C)CC(=O)O)C(=O)N[C@@H](CC(=O)c2ccccc2N)C(=O)O[C@@H]1C
- Potency [18]: inactive
- Potency [3]: inactive
- viability [5]: 145% (inactive)
- Potency [7]: inactive
- Potency [8]: inactive
- Potency [11]: inactive
- Potency [13]: inactive
- Potency [14]: inactive
- Potency [15]: inactive
- Potency [16]: inactive
- Z-AUC [17]: -0.7 (inactive)
- Z-AUC [17, 20]: -0.476
- Z-AUC ([17]; measured here: PEO4 Z-AUC): -0.85

SMILES: CC(C)[C@H](C(=O)Nc1ccc(C(=O)NO)cc1)c1ccccc1
- Potency [1]: 264 nM (active)
- Potency [2]: 418 nM (active)
- Potency [3]: 526 nM (active)
- Potency [4]: 469 nM (active)
- Potency [5]: 1180 nM (active)
- Potency [6]: 935 nM (active)
- Potency [7]: 2350 nM (active)
- Potency [8]: 833 nM (active)
- Potency [9]: 372 nM (active)
- Potency [10]: 469 nM (active)
- Potency [11]: 1050 nM (active)
- Potency [12]: 935 nM (active)
- Potency [13]: 1320 nM (active)
- Potency [15]: 469 nM (active)
- Potency [16]: 526 nM (active)
- Potency [17]: 1380 nM (active)
- Z-AUC [17, 20]: -1.53
- Z-AUC ([17]; measured here: PEO4 Z-AUC): -1.69
- Potency ([19]; TFE3-RCC UOK109 viability): 1870 nM (active)
- z-score [19, 21]: -1.43
- z-score [19, 22]: -1.8
- z-score [19, 23]: -1.54

SMILES: COc1cc2c(Oc3ccc(-c4cnc(Nc5ccc(F)cc5)n(C)c4=O)cc3F)ccnc2cc1OCCCN1CCOCC1
- Potency [1]: 18700 nM (active)
- Potency [2]: 7430 nM (active)
- Potency [3]: 14800 nM (active)
- Potency [4]: 6620 nM (active)
- Potency [5]: 29600 nM (active)
- Potency [6]: 20900 nM (active)
- Potency [7]: 3320 nM (active)
- Potency [8]: 7430 nM (active)
- Potency [9]: 2640 nM (active)
- Potency [10]: 5260 nM (active)
- Potency [11]: 14800 nM (active)
- Potency [12]: 7430 nM (active)
- Potency [13]: 5900 nM (active)
- Potency [15]: 935 nM (active)
- Potency [16]: 4180 nM (active)
- Z-AUC [17]: -1.38 (inactive)
- Z-AUC [17, 20]: -0.565
- Z-AUC ([17]; measured here: PEO4 Z-AUC): -0.285

SMILES: CC(C)c1nn(-c2c(Cl)cccc2Cl)c2nc(Cc3ccc(OCCO)cc3)[nH]c(=O)c12
- Potency [1]: 118 nM (active)
- Potency [2]: 74.3 nM (active)
- Potency [3]: 74.3 nM (active)
- Potency [4]: 132 nM (active)
- Potency [5]: 332 nM (active)
- Potency [6]: 209 nM (active)
- Potency [7]: 83.3 nM (active)
- Potency [8]: 187 nM (active)
- Potency [9]: 37.2 nM (active)
- Potency [10]: 93.5 nM (active)
- Potency [11]: 74.3 nM (active)
- Potency [12]: 46.9 nM (active)
- Potency [13]: 118 nM (active)
- Potency [14]: 264 nM (active)
- Potency [15]: 52.6 nM (active)
- Potency [16]: 209 nM (active)
- Z-AUC [17]: -1.25 (inactive)
- Z-AUC [17, 20]: -2.35
- Z-AUC ([17]; measured here: PEO4 Z-AUC): -1.5
- Potency ([19]; TFE3-RCC UOK109 viability): 132 nM (active)
- z-score [19, 21]: -2.2
- z-score [19, 22]: -1.63
- z-score [19, 23]: -2.67

SMILES: Cn1c2ccccc2c2c3c(c4c5ccccc5n(CCC#N)c4c21)CNC3=O
- Potency [1]: 3720 nM (active)
- Potency [2]: 590 nM (active)
- Potency [3]: 5900 nM (active)
- Potency [4]: 296 nM (active)
- Potency [5]: 8330 nM (active)
- Potency [6]: 4690 nM (active)
- Potency [7]: 526 nM (active)
- Potency [8]: 2350 nM (active)
- Potency [9]: 2960 nM (active)
- Potency [10]: 2640 nM (active)
- Potency [11]: 1870 nM (active)
- Potency [12]: 1870 nM (active)
- Potency [13]: 20900 nM (active)
- Potency [14]: 11800 nM (active)
- Z-AUC [17]: -0.442 (inactive)
- Z-AUC [17, 20]: -1.02
- Z-AUC ([17]; measured here: PEO4 Z-AUC): -1.08
- Potency ([19]; TFE3-RCC UOK109 viability): 7430 nM (active)
- z-score [19, 21]: -0.993
- z-score [19, 22]: -2.34
- z-score [19, 23]: -1.2

SMILES: CN(C1CCc2c(c3ccccc3n2CC(=O)O)C1)S(=O)(=O)c1ccc(F)cc1 (stereo not given)
- Potency [18]: 1480 nM (active)
- Potency [3]: 4690 nM (active)
- Potency [6]: 18700 nM (active)
- Potency [7]: 1870 nM (active)
- Potency [8]: 3720 nM (active)
- Potency [9]: 74.3 nM (active)
- Potency [11]: inactive
- Potency [12]: 3720 nM (active)
- Potency [13]: inactive
- Potency [14]: inactive
- Potency [16]: 296 nM (active)

SMILES: CC1(C)CC(=O)c2c(C(F)(F)F)nn(-c3ccc(C(N)=O)c(NC4CCC(OC(=O)CN)CC4)c3)c2C1 (stereo not given)
- Potency [1]: 166 nM (active)
- Potency [2]: 83.3 nM (active)
- Potency [3]: 187 nM (active)
- Potency [4]: 166 nM (active)
- Potency [5]: 264 nM (active)
- Potency [6]: 166 nM (active)
- Potency [7]: 296 nM (active)
- Potency [8]: 83.3 nM (active)
- Potency [9]: 166 nM (active)
- Potency [10]: 209 nM (active)
- Potency [11]: 209 nM (active)
- Potency [12]: 74.3 nM (active)
- Potency [14]: 296 nM (active)
- Potency [15]: 118 nM (active)
- Potency [16]: 187 nM (active)
- Z-AUC [17]: -1.29 (inactive)
- Z-AUC [17, 20]: -0.877
- Z-AUC ([17]; measured here: PEO4 Z-AUC): -0.312

SMILES: O=C(Nc1nc2cccc(-c3ccc(CN4CCS(=O)(=O)CC4)cc3)n2n1)C1CC1
- Potency [1]: 8330 nM (active)
- Potency [2]: 9350 nM (active)
- Potency [3]: 6620 nM (active)
- Potency [4]: 14800 nM (active)
- Potency [5]: 16600 nM (active)
- Potency [6]: 14800 nM (active)
- Potency [7]: 16600 nM (active)
- Potency [8]: 14800 nM (active)
- Potency [11]: 16600 nM (active)
- Potency [13]: 18700 nM (active)
- Potency [15]: 13200 nM (active)
- Potency [16]: 14800 nM (active)
- Z-AUC [17]: 0.985 (inactive)
- Z-AUC [17, 20]: 0.544
- Z-AUC ([17]; measured here: PEO4 Z-AUC): 0.638
